Laboratory results reported in PubChem BioAssay.
Calls of active or inactive are those of the source.

How the values were obtained:
[1] = target: Albumin (Bos taurus) (UniProt P02769); assay: bovine serum albumin binders on microarray, profiling panel, artefact control for SMM control protein annotation, biochemical, small-molecule microarray, Alexa647 label, 635/667 nm fluorescence (AID 1118); details: BSA-A647 binding, fluorescence 635 nm, higher = more signal;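 also: score merges 667 nm emission intensity and signal-to-noise per printed compound spot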
Sequence of Albumin (Bos taurus) (P02769 whole entry, looked up): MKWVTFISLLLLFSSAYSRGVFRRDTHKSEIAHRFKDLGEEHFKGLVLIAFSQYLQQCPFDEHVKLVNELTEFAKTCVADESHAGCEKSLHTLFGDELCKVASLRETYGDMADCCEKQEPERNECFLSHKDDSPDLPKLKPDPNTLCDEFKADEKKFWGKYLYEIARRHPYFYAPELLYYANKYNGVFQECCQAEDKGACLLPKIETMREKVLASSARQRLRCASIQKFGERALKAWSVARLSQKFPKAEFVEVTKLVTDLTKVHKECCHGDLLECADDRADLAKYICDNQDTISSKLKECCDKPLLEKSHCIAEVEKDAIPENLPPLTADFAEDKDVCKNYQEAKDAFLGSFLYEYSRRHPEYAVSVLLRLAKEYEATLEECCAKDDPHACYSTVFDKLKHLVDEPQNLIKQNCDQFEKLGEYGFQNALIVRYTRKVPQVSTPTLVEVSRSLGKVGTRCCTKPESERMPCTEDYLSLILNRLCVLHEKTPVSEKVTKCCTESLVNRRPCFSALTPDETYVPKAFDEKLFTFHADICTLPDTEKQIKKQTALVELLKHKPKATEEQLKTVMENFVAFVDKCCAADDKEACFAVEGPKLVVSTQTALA

[2] = small-molecule microarray binders of probe aXIP, primary screen, biochemical, NeuroSMM set, 635/667 nm fluorescence (AID 1119); details: higher = more signal, called active from +8 up or from −8 down;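 also: probe is the protein aXip251-270 applied at 1 µg/mL to compound-printed slides; binding of probe to printed compounds measured as 667 nm fluorescence plus signal to noise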
[3] = small-molecule binders of probe aNOTCH3, primary screen, biochemical, small-molecule microarray, 635/667 nm fluorescence (AID 1120); details: higher = more signal;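 also: probe is a biotin-tagged antibody raised against NOTCH3 rather than NOTCH3 protein; score merges spot fluorescence near 667 nm with spot signal to noise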
[4] = small-molecule binders of probe aNOTCH2, primary screen, biochemical, small-molecule microarray, 635/667 nm fluorescence (AID 1121); details: higher = more signal;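 also: score merges feature fluorescence read at 667 nm with its signal to noise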
[5] = target: Carbonic anhydrase 2 (Homo sapiens) (UniProt P00918); assay: CAII small-molecule binders, profiling panel, biochemical, small-molecule microarray, Alexa647-labelled CAII (AID 1122); details: CAII-A647 binding fluorescence, higher = more signal
[6] = COS7 lysate on small-molecule microarray, probe aHis, 635 nm (AID 1123); details: COS7 cell lysate, fluorescence, higher = more signal;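 also: z-score combines 667nm fluorescence intensity with signal-to-noise per printed compound spot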
[7] = compound binding in COS7 lysate, probe aLAP1, primary screen, cell lysate, small-molecule microarray (AID 1124); details: probe aLAP1, fluorescence, higher = more signal;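 also: lysate comes from COS7 cells expressing LAP1 and is applied at 0.3 µg/mL; score merges spot fluorescence near 667 nm with signal-to-noise over triplicate slides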
[8] = system: Sam68 (KHDRBS1); assay: Sam68 small-molecule binders, primary screen, biochemical, small-molecule microarray, 635 nm fluorescence (AID 1125); details: small-molecule microarray binding, higher = more signal;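 also: score merges 667 nm channel intensity with signal to noise over triplicate slides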
[9] = system: Chordin-like protein 2 (CHRDL2); assay: CHRDL2 small-molecule binders, primary screen, biochemical, small-molecule microarray, 635 nm fluorescence (AID 1126); details: small-molecule microarray binding, fluorescence 635 nm; higher = more signal;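 also: printed compound slides probed with Chrdl2 protein at 4 µg/mL for 1 h at 4 C; score merges 667 nm emission intensity with signal to noise over three replicate slides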
[10] = target: Concanavalin-A (Canavalia ensiformis) (UniProt P02866); assay: ConA small-molecule binders, primary screen, artefact control for SMM control protein annotation, biochemical, small-molecule microarray, Alexa647 label, 635 nm (AID 1127); details: ConA-A647 binding fluorescence, higher = more signal;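 also: z combines 667 nm emission intensity with signal-to-noise across three replicate slides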
Sequence of Concanavalin-A (Canavalia ensiformis) (P02866 whole entry, looked up): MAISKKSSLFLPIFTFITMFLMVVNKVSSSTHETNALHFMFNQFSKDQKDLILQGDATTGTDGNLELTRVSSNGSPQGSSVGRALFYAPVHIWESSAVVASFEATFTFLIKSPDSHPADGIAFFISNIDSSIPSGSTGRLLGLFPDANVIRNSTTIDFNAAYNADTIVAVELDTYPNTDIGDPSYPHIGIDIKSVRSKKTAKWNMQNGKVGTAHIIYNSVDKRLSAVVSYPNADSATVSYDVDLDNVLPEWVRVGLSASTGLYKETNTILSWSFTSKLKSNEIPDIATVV

Row | SMILES | composite z-score [1] | composite Z-score [2] | composite z-score [3] | composite z-score [4] | composite z-score [5] | composite z-score [6] | composite z-score [7] | composite z-score [8] | composite z-score [9] | composite z-score [10]
1 | [N-]=[N+]=NCc1ccccc1C[C@]1(C(=O)NCc2ccccc2)N=C(c2ccc(OCCCO)cc2)O[C@H]1c1ccccc1N=[N+]=[N-] | 0.841 | 0.187 (inactive) | 0.531 | -0.098 | 0.476 | 1.91 | 0.317 | 1.09 | -0.38 | 0.822
2 | O=C1c2ccccc2[C@@]2(Cc3ccccc3N(C3CC3)C2=O)[C@H](c2ccc(CO)cc2)N1Cc1ccccc1C(F)(F)F | -0.259 | -0.174 (inactive) | 0.062 | -0.0248 | 0.82 | -0.0061 | 0.439 | 0.219 | -0.338 | -0.657
3 | COC(=O)CC=C[C@@H](C)[C@@H](C=NO[C@@H](C)c1cc(-c2c(C)cc(C)cc2C)no1)OC | -0.387 | -0.483 (inactive) | -0.161 | -0.156 | -0.604 | -0.556 | -0.52 | -1.32 | -1.36 | -0.627
4 | CCCCCN1CC=CC23O[C@@H]4C=CCOC(=O)[C@@H]4[C@H]2C(=O)N(C(CO)C(C)C)[C@@H]3C1=O (stereo not given in full) | 0.13 | 0.252 (inactive) | -0.0328 | -0.13 | 0.286 | -0.59 | 1.06 | -0.827 | -0.326 | 0.203
5 | COc1ccc(O[C@H]2C=C[C@@H](c3ccccc3)O[C@@H]2COC(=O)CCC(C)=NOCC[C@@H]2C=C[C@H](OC(C)=O)[C@@H](COC(C)=O)O2)cc1 | -0.598 | 0.806 (inactive) | 0.297 | -0.0028 | 0.654 | 0.938 | 0.203 | -0.23 | -0.0022 | -0.997
6 | CC1CC/C=C\[C@H]2OC34C=CCN(C(C)C)C(=O)[C@H]3N(CCCO)C(=O)[C@@H]4C2C(=O)O1 (stereo not given in full) | 0.468 | -1.03 (inactive) | -0.0018 | -0.0621 | 0.9 | 0.702 | 0.962 | -0.499 | -0.951 | -1.74
7 | CCOC(=O)[C@H](CC(C)C)NC(=O)CCC1CC(OC(=O)NCc2cccc3ccccc23)CC2(CCCC(COC(=O)NCCc3ccccc3OC)O2)O1 (stereo not given in full) | 0.752 | 0.0898 (inactive) | -0.155 | -0.0708 | 0.211 | 0.398 | 0.251 | 1.3 | 0.566 | 1.11
8 | COC(=O)c1c(CC[C@@H](CO)NC(=O)N[C@H](Cc2ccccc2)Cn2cc(-c3ccccc3N)nn2)oc(C(C)=O)c1C(=O)OC | 0.484 | -0.202 (inactive) | 0.237 | 0.115 | 0.0874 | 1.31 | 0.481 | 0.938 | 0.509 | -0.0831
9 | C=COC[C@H]1CN2[C@@H](CC[C@@H](C)[C@@H]2c2ccc(Br)cc2)C(=O)O1 | 0.496 | -0.0224 (inactive) | 0.0999 | 0.0877 | 0.459 | 0.807 | 0.446 | 1.33 | 0.664 | 1.03
10 | COC(=O)CC=C[C@H](C)[C@H](CO)NS(=O)(=O)c1ccc(C)cc1 | -0.333 | 0.755 (inactive) | 0.0522 | -0.13 | 0.131 | -0.0961 | 0.121 | 0.217 | 0.91 | 0.579
11 | CCCNC(=O)[C@@H]1c2ccccc2C(=O)N(Cc2ccccc2Cl)[C@H]1c1ccc(CO)cc1 | 0.414 | -0.231 (inactive) | -0.0794 | -0.0631 | 0.585 | 1.86 | 0.779 | 1.3 | 0.36 | 1.13
12 | COc1cccc([C@@H]2Oc3ccc(Br)cc3C(=O)[C@H]2O)c1 | 0.705 | 0.38 (inactive) | -0.0111 | -0.084 | 0.439 | 0.599 | 0.214 | 0.26 | 0.432 | 1.11
13 | COCCCNC(=O)[C@@]1(Sc2ccc(C)cc2)CC(=O)N(Cc2ccccc2)[C@@H]1c1ccc(CO)cc1I | 0.757 | 0.394 (inactive) | -0.178 | 0.0079 | 0.688 | 0.987 | 0.791 | -0.249 | -0.527 | -1.27
14 | COc1ccc(-c2ccc3c(n2)CCCN3CC(O)CN2CCCc3nc(C)c(C)cc32)cc1 (stereo not given) | 0.683 | 2.43 (inactive) | 0.713 | -0.0017 | 0.741 | 0.975 | 0.677 | 1.2 | 1.18 | 1.09
15 | [N-]=[N+]=Nc1ccccc1C[C@@]1(C(N)=O)N=C(c2ccc(OCCCO)cc2)O[C@@H]1c1ccccc1 | 0.841 | 0.0117 (inactive) | -0.0014 | -0.0633 | 0.723 | 1.74 | 0.567 | 1.05 | -1.26 | 0.704
16 | O=C1C[C@@H](O)[C@@H](O)[C@@H]2[C@@H]3C(=O)N(Cc4ccc5c(c4)OCO5)C(=O)[C@@H]3CC[C@@H]12 | 0.295 | 0.856 (inactive) | -0.0146 | -0.0938 | 0.229 | 0.0971 | -0.0553 | 0.507 | 0.558 | 0.492
17 | CO[C@@H]1COC(=O)[C@@H]2CCCN2C(=O)[C@@H](C)COC(=O)[C@H](COCc2ccccc2)NC(=O)CC=C[C@H]1C | 0.0307 | -0.413 (inactive) | -0.059 | -0.147 | 0.12 | 1.35 | -0.0015 | 0.813 | 0.611 | 0.379
